Assay in all cases: DAPPL (digital affinity profiling via proximity ligation, sequencing); 10 mM Tris-HCl pH 7.5, 50 mM NaCl, 1 mM DTT, 4% glycerol, room temperature, 30 min; GST-TFs on glutathione beads, 16-mer random dsDNA library, 0.1% formaldehyde crosslink after washing; high values mean tight binding
Common to all, as to conditions: protein: recombinant; tags: N-terminal GST; dsDNA, one strand shown

One experiment has as its target T1, FLI1 (Homo sapiens, UniProt Q01543 1-452).
T1 sequence: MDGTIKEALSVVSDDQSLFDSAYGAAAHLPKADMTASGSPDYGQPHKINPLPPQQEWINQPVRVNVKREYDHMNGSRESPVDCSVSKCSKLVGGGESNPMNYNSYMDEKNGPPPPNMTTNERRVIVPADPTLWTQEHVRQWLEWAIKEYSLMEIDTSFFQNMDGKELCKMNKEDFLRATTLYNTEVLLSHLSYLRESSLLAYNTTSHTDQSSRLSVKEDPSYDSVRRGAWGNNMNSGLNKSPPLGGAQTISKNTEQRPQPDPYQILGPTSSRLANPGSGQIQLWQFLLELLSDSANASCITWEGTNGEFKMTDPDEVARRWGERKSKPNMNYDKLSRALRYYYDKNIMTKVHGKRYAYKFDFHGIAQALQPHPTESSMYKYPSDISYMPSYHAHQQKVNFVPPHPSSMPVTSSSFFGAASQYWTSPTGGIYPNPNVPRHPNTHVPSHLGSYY
In a few lines: (§1)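 Each value of binding signal is a hexamer's read frequency for a factor divided by the same hexamer's frequency in the tag-only sample. Barcoded, bead-captured GST fusions of human transcription factors made in yeast were pooled with that sample and incubated with 200 nmole of a random double-stranded 16-mer DNA library in Tris/NaCl/DTT/glycerol buffer at room temperature for 30 min. Washing, 0.1% formaldehyde crosslinking, proximity ligation, PCR and Illumina NextSeq500 sequencing followed.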

The target of the next experiment is T2, ELK1 (Homo sapiens, UniProt P19419 1-428).
T2 sequence: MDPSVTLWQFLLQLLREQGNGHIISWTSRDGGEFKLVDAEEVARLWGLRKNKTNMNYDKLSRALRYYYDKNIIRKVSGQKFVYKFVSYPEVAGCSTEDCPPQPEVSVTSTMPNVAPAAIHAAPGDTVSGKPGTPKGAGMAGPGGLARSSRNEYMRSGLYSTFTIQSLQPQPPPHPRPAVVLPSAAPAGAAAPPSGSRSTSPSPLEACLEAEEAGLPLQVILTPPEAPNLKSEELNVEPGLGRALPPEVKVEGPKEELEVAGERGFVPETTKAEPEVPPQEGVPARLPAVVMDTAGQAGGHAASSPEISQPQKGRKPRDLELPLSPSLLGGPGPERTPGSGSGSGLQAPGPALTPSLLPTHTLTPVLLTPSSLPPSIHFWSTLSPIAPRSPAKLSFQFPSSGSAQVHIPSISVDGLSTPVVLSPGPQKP
In outline:
as §1

The target of another experiment is T3, GABPA (Homo sapiens, UniProt Q06546 1-454).
T3 sequence: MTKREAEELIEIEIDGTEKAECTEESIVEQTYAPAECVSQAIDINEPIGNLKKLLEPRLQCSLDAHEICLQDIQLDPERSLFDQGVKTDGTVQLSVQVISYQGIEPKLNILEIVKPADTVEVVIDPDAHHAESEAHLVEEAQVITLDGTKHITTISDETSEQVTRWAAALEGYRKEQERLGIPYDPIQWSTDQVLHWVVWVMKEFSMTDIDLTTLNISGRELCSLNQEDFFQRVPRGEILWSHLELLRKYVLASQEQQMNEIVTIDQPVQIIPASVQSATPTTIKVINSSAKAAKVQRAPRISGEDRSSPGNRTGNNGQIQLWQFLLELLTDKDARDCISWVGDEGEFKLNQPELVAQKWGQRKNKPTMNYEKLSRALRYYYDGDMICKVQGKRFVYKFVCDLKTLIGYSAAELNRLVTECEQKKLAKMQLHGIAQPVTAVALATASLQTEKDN
In a few lines:
as §1

Another experiment deals with T4, ERG (Homo sapiens, UniProt P11308 1-479).
T4 sequence: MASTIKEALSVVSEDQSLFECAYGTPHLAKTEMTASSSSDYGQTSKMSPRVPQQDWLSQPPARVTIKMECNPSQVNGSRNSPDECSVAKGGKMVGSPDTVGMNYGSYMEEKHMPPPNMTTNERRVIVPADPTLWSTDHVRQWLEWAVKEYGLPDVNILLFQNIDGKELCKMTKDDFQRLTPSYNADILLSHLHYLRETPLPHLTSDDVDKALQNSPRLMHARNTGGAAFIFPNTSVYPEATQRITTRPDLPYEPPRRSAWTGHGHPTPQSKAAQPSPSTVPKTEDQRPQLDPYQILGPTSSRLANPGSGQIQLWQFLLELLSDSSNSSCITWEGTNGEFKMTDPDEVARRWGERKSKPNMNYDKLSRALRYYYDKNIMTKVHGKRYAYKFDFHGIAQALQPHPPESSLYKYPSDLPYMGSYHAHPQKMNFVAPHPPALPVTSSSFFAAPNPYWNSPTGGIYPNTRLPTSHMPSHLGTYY
In a few lines:
as §1

The target in a further experiment is ELF1 (Homo sapiens, UniProt P32519 1-619). In a few lines:
as §1

In another experiment the target is T5, EHF (Homo sapiens, UniProt Q9NZC4 1-300).
T5 sequence: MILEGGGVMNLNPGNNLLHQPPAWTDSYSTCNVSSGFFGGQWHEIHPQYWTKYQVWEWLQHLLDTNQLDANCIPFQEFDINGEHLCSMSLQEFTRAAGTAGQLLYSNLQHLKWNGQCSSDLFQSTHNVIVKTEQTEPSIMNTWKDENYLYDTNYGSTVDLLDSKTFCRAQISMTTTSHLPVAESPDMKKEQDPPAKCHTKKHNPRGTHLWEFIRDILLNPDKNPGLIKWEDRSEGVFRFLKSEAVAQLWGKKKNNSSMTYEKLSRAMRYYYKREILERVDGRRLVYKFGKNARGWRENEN
In a few lines: as §1

The next experiment concerns the target SPI1 (Homo sapiens, UniProt P17947 1-270). In outline:
as §1

In the next experiment the target is SPIB (Homo sapiens, UniProt Q01892 1-262). In a few lines: as §1
For a further experiment, the target named is T6, ELK3 (Homo sapiens, UniProt P41970 1-407).
T6 sequence: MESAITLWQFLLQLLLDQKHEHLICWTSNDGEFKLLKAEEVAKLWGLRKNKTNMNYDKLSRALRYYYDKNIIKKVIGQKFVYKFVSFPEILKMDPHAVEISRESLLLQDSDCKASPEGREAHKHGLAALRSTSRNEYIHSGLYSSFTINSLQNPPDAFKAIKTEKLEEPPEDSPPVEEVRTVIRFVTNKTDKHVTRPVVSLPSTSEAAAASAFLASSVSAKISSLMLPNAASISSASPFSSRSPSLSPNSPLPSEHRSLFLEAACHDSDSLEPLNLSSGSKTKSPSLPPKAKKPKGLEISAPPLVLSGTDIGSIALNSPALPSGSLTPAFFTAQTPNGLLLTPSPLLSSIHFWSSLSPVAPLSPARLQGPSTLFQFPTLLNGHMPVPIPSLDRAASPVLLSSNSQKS
In outline: as §1

In the next experiment the target is T7, FEV (Homo sapiens, UniProt Q99581 1-238).
T7 sequence: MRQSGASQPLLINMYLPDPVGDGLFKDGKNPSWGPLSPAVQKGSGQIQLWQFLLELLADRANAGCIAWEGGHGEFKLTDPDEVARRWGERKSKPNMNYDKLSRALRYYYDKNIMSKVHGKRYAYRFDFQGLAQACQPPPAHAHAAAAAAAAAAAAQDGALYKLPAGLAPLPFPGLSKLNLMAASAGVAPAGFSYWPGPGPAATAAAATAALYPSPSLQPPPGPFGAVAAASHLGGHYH
In outline:
as §1

A further experiment concerns the target ETV5 (Homo sapiens, UniProt P41161 1-510). In a few lines:
as §1

A further experiment has as its target T8, SPIC (Homo sapiens, UniProt Q8N5J4 1-248).
T8 sequence: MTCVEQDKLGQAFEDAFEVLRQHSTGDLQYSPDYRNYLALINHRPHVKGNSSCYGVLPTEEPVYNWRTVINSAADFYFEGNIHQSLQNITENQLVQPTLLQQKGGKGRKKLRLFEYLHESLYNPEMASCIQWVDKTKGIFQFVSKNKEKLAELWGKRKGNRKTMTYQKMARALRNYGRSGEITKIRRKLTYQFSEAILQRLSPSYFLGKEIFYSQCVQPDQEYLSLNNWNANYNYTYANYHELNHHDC
In outline:
as §1

A further experiment deals with ELF4 (Homo sapiens, UniProt Q99607 1-663). In outline:
as §1

In the next experiment the target is T9, ELK4 (Homo sapiens, UniProt P28324-2 1-405).
T9 sequence: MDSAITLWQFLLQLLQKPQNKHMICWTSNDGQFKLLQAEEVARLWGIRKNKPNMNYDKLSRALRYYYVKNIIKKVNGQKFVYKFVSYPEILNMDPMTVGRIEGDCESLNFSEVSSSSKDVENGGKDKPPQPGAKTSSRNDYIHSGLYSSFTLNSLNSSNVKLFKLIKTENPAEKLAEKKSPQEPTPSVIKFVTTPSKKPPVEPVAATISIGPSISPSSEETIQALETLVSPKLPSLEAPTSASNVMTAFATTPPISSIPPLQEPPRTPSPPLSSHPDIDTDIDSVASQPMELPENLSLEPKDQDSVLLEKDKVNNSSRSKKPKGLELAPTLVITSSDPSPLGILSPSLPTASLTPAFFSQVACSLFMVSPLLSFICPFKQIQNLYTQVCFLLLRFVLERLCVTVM
In a few lines:
as §1

In the next experiment the target is T10, ETV2 (Homo sapiens, UniProt O00321 1-342).
T10 sequence: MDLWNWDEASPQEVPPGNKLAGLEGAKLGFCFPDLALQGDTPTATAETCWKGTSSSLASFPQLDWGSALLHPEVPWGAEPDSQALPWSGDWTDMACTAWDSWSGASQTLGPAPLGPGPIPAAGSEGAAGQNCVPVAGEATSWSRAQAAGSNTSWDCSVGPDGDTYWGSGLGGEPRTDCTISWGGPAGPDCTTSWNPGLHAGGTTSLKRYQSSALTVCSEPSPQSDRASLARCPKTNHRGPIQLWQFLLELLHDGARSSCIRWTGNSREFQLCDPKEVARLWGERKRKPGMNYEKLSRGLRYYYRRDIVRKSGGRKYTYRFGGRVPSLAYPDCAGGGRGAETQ
In a few lines: as §1

The target of a further experiment is T11, ELF3 (Homo sapiens, UniProt P78545 1-371).
T11 sequence: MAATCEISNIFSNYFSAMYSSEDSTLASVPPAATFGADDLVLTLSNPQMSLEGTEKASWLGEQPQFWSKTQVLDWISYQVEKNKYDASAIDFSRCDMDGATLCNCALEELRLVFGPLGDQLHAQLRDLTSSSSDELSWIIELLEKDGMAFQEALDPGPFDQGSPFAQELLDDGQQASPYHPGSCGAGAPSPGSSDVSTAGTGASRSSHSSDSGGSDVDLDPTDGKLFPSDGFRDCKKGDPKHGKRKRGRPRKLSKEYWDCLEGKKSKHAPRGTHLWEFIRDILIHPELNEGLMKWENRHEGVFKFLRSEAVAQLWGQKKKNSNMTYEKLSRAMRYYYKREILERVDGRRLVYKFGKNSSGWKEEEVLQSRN
In a few lines:
as §1

Another experiment has as its target ETV1 (Homo sapiens, UniProt P50549 1-477). In a few lines: as §1

Chain of ETV1 (P50549 whole entry): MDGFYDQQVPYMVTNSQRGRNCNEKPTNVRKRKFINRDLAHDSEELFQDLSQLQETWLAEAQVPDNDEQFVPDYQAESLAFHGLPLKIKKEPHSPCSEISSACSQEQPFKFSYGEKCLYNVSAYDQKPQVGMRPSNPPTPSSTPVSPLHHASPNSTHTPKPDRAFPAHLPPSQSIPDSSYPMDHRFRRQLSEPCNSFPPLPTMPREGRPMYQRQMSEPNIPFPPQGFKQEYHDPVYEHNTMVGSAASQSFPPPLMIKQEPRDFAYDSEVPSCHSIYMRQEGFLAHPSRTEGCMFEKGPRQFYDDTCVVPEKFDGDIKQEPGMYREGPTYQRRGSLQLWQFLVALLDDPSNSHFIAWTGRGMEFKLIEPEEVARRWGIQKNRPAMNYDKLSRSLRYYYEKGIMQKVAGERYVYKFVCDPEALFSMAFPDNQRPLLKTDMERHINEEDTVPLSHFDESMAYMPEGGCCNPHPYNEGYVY
Chain of SPIB (Q01892 whole entry): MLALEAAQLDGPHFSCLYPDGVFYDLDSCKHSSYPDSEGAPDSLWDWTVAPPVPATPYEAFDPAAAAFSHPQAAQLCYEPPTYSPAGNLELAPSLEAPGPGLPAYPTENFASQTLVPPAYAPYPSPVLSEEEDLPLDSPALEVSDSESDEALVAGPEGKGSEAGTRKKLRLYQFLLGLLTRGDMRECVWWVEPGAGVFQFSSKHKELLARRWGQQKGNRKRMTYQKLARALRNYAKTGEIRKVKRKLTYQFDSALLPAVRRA
Chain of ELF1 (P32519 whole entry): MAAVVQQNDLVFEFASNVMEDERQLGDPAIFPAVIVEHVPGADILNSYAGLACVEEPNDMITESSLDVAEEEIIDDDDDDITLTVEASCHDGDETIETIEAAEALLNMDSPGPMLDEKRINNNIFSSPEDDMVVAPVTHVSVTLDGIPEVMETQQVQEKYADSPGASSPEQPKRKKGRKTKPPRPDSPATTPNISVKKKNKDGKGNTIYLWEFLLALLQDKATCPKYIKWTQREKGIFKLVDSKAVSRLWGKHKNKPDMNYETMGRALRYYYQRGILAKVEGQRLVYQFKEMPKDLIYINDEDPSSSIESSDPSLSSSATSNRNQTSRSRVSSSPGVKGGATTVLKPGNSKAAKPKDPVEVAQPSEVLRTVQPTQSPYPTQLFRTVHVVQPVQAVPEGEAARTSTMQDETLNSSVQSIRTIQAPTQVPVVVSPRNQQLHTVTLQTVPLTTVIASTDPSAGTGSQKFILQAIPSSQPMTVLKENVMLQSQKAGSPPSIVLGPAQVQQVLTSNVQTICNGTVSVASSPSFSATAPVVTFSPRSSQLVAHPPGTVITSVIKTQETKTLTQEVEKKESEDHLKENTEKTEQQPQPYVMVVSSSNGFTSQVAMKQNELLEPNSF
Chain of ETV5 (P41161 whole entry): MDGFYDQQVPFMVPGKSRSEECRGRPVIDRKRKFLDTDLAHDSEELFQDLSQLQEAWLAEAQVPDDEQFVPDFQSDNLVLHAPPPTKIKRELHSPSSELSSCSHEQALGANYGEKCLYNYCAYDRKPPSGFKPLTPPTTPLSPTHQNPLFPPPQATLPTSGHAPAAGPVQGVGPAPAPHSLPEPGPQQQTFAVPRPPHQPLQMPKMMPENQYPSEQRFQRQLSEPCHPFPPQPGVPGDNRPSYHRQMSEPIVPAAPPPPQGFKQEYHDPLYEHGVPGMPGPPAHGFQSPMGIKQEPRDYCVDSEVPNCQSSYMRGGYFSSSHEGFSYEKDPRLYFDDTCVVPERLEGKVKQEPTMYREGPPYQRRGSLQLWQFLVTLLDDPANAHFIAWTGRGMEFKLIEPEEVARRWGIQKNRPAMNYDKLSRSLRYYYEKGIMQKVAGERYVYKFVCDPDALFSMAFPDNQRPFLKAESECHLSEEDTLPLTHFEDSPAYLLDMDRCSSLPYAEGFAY
Chain of ELF4 (Q99607 whole entry): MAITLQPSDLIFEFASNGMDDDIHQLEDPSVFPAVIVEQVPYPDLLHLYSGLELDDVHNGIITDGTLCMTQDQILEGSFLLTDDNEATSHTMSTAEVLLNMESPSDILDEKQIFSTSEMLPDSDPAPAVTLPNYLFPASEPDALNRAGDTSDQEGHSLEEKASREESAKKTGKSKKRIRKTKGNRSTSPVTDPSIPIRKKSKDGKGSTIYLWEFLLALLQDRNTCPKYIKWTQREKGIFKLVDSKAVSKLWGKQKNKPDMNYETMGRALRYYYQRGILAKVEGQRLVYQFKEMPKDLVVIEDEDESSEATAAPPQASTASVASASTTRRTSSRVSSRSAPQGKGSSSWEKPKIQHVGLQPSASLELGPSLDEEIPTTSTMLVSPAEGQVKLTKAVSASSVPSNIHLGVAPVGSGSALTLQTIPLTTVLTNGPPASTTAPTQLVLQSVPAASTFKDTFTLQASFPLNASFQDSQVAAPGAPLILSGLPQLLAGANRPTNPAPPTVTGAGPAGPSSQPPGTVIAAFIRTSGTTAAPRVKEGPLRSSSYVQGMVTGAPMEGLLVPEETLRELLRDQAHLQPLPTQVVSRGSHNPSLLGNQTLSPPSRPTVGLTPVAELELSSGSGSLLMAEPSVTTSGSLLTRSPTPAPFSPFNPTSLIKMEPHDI

For TGCACA, the binding signal with FLI1 is 1.18 fold enrichment (6-mer frequency, TF over GST control); with ELK1, 1.18 fold enrichment (6-mer frequency, TF over GST control); with GABPA, 1.03 fold enrichment (6-mer frequency, TF over GST control); with ERG, 1.09 fold enrichment (6-mer frequency, TF over GST control); with ELF1 it was 1.1 fold enrichment (6-mer frequency, TF over GST control); with EHF it was 1.02 fold enrichment (6-mer frequency, TF over GST control). For the same sequence, the binding signal was 1.05 fold enrichment (6-mer frequency, TF over GST control) in the experiment with SPI1; 1.13 fold enrichment (6-mer frequency, TF over GST control) with SPIB; 1.2 fold enrichment (6-mer frequency, TF over GST control) with ELK3; 1.14 fold enrichment (6-mer frequency, TF over GST control) in the experiment with FEV; 1.13 fold enrichment (6-mer frequency, TF over GST control) in the experiment with ETV5; 1.15 fold enrichment (6-mer frequency, TF over GST control) with SPIC. The binding signal with ELF4 is 1.12 fold enrichment (6-mer frequency, TF over GST control); in the experiment with ELK4, 1.11 fold enrichment (6-mer frequency, TF over GST control); with ETV2, 1.15 fold enrichment (6-mer frequency, TF over GST control); with ELF3, 1.26 fold enrichment (6-mer frequency, TF over GST control); with ETV1 it was 1.09 fold enrichment (6-mer frequency, TF over GST control).

These data come from article PMC7862700, “An all-to-all approach to the identification of sequence-specific readers for epigenetic DNA modifications on cytosine”.
